Measured values from PMC5540273 (PLoS ONE, 2017).

The molecules below were run on CDK8. Settings: concentration: 1 μM, replicates: in singlicate; n = 1.
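Also: KINOMEscan kinase panel screen.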

Row | Compound | %Inh [%]
1 | Oc1cc(Nc2ccnc3cc(I)ccc23)ccc1F [GW552771] | 23
2 | CCn1c(-c2nonc2N)nc2c(C#CC(C)(C)O)ncc(OCCCCN)c21.O=C(O)C(F)(F)F.O=C(O)C(F)(F)F [GSK507274] | 0
3 | CC(=O)Nc1nc2cnc(Nc3cc(NC(=O)c4cccc(C5(C#N)CC5)c4Cl)ccc3C)nc2s1 | 21
4 | O=C(Nc1ccccc1F)NC1CCN(c2ccnc(Nc3ccc(F)cc3)n2)CC1 [GSK1379800] | 51
5 | O=C(Nc1n[nH]c2nc(-c3ccc(O)cc3)ccc12)C1CC1 [SB-710363] | 0
6 | c1ccc(Oc2ccc(Nc3ccnc4cc(-c5ccc(CNCCN6CCOCC6)o5)ccc34)cc2)nc1 [GW567145] | 55
7 | COc1cccc(C(=O)Nc2cccc(Oc3ccc4nc(NC(=O)C5CC5)cn4n3)c2)c1 | 38
8 | Cc1occc1-c1ncc(OC[C@@H](N)Cc2c[nH]c3ccccc23)cc1-c1ccc2[nH]nc(C)c2c1.O=C(O)C(F)(F)F [GSK682037] | 25
9 | COCCOCCOc1cc2ncc3c4ccc(C#N)cc4[nH]c3c2cc1OC | 1
10 | Cn1cc(-c2ccc3c(c2)CCN3C(=O)Cc2cccc(Cl)c2)c2c(N)ncnc21 [GSK2606590] | 100
11 | O=C(Nc1cccc(-c2nn3ncccc3c2-c2ccnc(Nc3ccccc3)n2)c1)c1c(F)cccc1F [GSK198271] | 0
12 | CN(C)Cc1ccc(-c2ccc3c(Nc4ccc(Oc5ccccn5)cc4)ccnc3c2)o1 [GW567148] | 4
13 | C[C@@H](Oc1cc(-n2cnc3cc(-c4ccnc(NCCS(C)(=O)=O)c4)ccc32)sc1C(N)=O)c1ccccc1Cl [GSK907232] | 0
14 | O=C(O)C(F)(F)F.O=C(O)C(F)(F)F.O=c1[nH]ccc2nc(N[C@@H]3CCCNC3)nc(Nc3ccc(S(=O)(=O)N4CCOCC4)cc3)c12 [GSK2177277] | 0

Each molecule was assayed on CDK9. Settings: concentration: 1 μM, replicates: in singlicate; n = 1.

Row | Compound | %Inh [%]
15 | Cl.Cl.NCC(C(=O)Nc1cc(Br)c(-c2ccnc3[nH]ccc23)s1)c1ccccc1 (stereo not drawn) [GSK1269851] | 3
16 | Cl.c1ccc(-c2ccc3c(Nc4ccc5[nH]ncc5c4)ccnc3c2)nc1 [GW440137] | 11
17 | NCCCC(NC(=O)c1cc(Br)c(-c2ccnc3[nH]ccc23)s1)c1ccccc1.O=C(O)C(F)(F)F.O=C(O)C(F)(F)F (stereo not drawn) [GSK1287544] | 4
18 | Cl.Cl.NCC(NCc1ccc(-c2ccnc3[nH]ccc23)s1)c1ccccc1 (stereo not drawn) [GSK1321565] | 0
19 | Cc1ccc(S(=O)(=O)Nc2ccc(Nc3nccc(Nc4cccc5[nH]ncc45)n3)cc2)cc1 [GSK581271] | 0
20 | O=C(Nc1cccc(Oc2ccc3nc(NC(=O)C4CC4)cn3n2)c1)c1ccccc1C(F)(F)F | 0
21 | COc1cccc(NC(=O)NC2CCN(c3ccnc(Nc4cc(OC)c(OC)c(OC)c4)n3)C2)c1 (stereo not drawn) [GSK1379763] | 10
22 | Cl.Cl.NCC(NC(=O)c1cc(-c2ccccc2)c(-c2ccnc3[nH]ccc23)s1)c1ccccc1 (stereo not drawn) [GSK1321561] | 0
23 | Cc1cccc(NC(=O)Nc2ccc(Oc3ncnc4ccn(C)c34)cc2)c1 | 0
24 | COc1cc(Nc2nccc(-c3c(-c4cccc(NC(=O)c5c(F)cccc5F)c4)nn4ncccc34)n2)cc(OC)c1OC [GSK327238] | 0
25 | COc1cc(Nc2nccc(N3CCC(NC(=O)Nc4cccc(C(C)=O)c4)C3)n2)cc(OC)c1OC (stereo not drawn) [GSK1379753] | 0
26 | Cc1ccc(C)c(NC(=O)NC2CCN(c3ccnc(Nc4ccc(F)cc4)n3)C2)c1 (stereo not drawn) [GSK1379720] | 0
27 | COc1ccc(CNC(=O)NC2CCN(c3ccnc(Nc4ccc(F)cc4)n3)CC2)cc1 [GSK1379788] | 0
28 | Nc1ncc(-c2cccnc2)c2scc(-c3ccc4c(c3)CCN4C(=O)Cc3ccccc3)c12 [GSK683281] | 0
29 | O=C(Nc1n[nH]c2cc(-c3ccoc3)ccc12)C1CC1 [SB-738481] | 2
30 | O=c1[nH]cc(-c2ccc(N3CCOCC3)cc2)c2sc(-c3cn[nH]c3)cc12 [GSK2276055] | 71
31 | Nc1n[nH]c2cnc(-c3ccccc3)cc12 [SB-642124] | 53
32 | O=C(Nc1cccc(-c2nn3ccccc3c2-c2ccnc(Nc3cccc(C(F)(F)F)c3)n2)c1)c1c(F)cccc1F [GSK292658] | 0
33 | CN(c1ccc(NC(=O)Nc2cc(C(F)(F)F)ccc2F)cc1)c1ccnc(Nc2ccc(S(N)(=O)=O)cc2)n1 [GW809893] | 93.5

Row | Compound | %Inh [%]
34 | CNC(=O)c1ccccc1Nc1nc(Nc2ccc(N3CCOCC3)cc2)ncc1Cl.Cl [GSK1576028] | 27
35 | COC(=O)Nc1nc2ccc(Oc3ccc(NC(=O)Nc4cc(C(F)(F)F)ccc4F)cc3)cc2n1C.Cl [GW692089] | 0
36 | COc1cc2c(cc1OCCN1CCNCC1)ncc1c3ccc(C#N)cc3[nH]c21 | 8
37 | O=C(NC1CCN(c2ccnc(Nc3ccc(F)cc3)n2)C1)c1cc2ccccc2s1 (stereo not drawn) [GSK1379716] | 6
38 | Oc1cc(Nc2ccnc3cc(I)ccc23)ccc1F [GW552771] | 0
39 | CCn1c(-c2nonc2N)nc2c(C#CC(C)(C)O)ncc(OCCCCN)c21.O=C(O)C(F)(F)F.O=C(O)C(F)(F)F [GSK507274] | 0
40 | CC(=O)Nc1nc2cnc(Nc3cc(NC(=O)c4cccc(C5(C#N)CC5)c4Cl)ccc3C)nc2s1 | 0
41 | O=C(Nc1ccccc1F)NC1CCN(c2ccnc(Nc3ccc(F)cc3)n2)CC1 [GSK1379800] | 0
42 | O=C(Nc1n[nH]c2nc(-c3ccc(O)cc3)ccc12)C1CC1 [SB-710363] | 36
43 | c1ccc(Oc2ccc(Nc3ccnc4cc(-c5ccc(CNCCN6CCOCC6)o5)ccc34)cc2)nc1 [GW567145] | 0
44 | COc1cccc(C(=O)Nc2cccc(Oc3ccc4nc(NC(=O)C5CC5)cn4n3)c2)c1 | 0
45 | Cc1occc1-c1ncc(OC[C@@H](N)Cc2c[nH]c3ccccc23)cc1-c1ccc2[nH]nc(C)c2c1.O=C(O)C(F)(F)F [GSK682037] | 22
46 | COCCOCCOc1cc2ncc3c4ccc(C#N)cc4[nH]c3c2cc1OC | 0
47 | Cn1cc(-c2ccc3c(c2)CCN3C(=O)Cc2cccc(Cl)c2)c2c(N)ncnc21 [GSK2606590] | 0
48 | O=C(Nc1cccc(-c2nn3ncccc3c2-c2ccnc(Nc3ccccc3)n2)c1)c1c(F)cccc1F [GSK198271] | 4
49 | CN(C)Cc1ccc(-c2ccc3c(Nc4ccc(Oc5ccccn5)cc4)ccnc3c2)o1 [GW567148] | 0
50 | C[C@@H](Oc1cc(-n2cnc3cc(-c4ccnc(NCCS(C)(=O)=O)c4)ccc32)sc1C(N)=O)c1ccccc1Cl [GSK907232] | 11
51 | O=C(O)C(F)(F)F.O=C(O)C(F)(F)F.O=c1[nH]ccc2nc(N[C@@H]3CCCNC3)nc(Nc3ccc(S(=O)(=O)N4CCOCC4)cc3)c12 [GSK2177277] | 17
